# PubChem BioAssay (EPA / NIEHS)
# Records with an inconclusive call do not appear. Calls of active or inactive are those of the source. The calls were made as follows, unless noted: active = hit-call score of the fitted dose curve at least 0.9, where 1 is the maximum; inconclusive = response in the unintended direction; inactive = score below 0.9.
# Experiments:
# [1] = target: Cellular tumor antigen p53 (Homo sapiens) (UniProt P04637); assay: TOX21_p53_BLA_p2_ratio: Tox21 HCT-116 p53 Agonism Beta-lactamase Assay, Ratio, Phase 2 (AID 2283592)
# Chain of Cellular tumor antigen p53 (Homo sapiens) (P04637 whole entry, looked up): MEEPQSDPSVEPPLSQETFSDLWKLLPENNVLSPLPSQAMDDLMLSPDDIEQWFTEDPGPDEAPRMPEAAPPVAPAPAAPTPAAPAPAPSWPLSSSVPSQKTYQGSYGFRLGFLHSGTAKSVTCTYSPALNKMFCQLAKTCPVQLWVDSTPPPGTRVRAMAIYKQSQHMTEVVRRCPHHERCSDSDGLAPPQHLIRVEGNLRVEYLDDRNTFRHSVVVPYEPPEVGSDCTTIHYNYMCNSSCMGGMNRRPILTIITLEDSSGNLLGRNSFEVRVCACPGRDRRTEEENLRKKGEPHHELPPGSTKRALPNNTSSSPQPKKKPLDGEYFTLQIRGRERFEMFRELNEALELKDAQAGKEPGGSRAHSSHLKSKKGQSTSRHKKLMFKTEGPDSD
# Procedure, shortened: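 An inducible beta-lactamase reporter in HCT116 cells signals p53 pathway activation. After 16 h chemical exposure at 37C, cells load CCF4-AM substrate for 2 h at room temperature; activity is the cleaved/uncleaved emission ratio relative to DMSO.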
# [2] = TOX21_p53_BLA_p3_viability: Viability Assessment in the Tox21 HCT-116 p53 Agonism Beta-lactamase Assay, Phase 3 (AID 2283593);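 also: cells exposed to compound for 16 h before reading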
# Procedure, shortened: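 HCT-116 cells (4000/well) rested 5 h at 37C, then got DMSO compounds by pin tool (217-fold dilution) for 16 h at 37C, 5% CO2. After the bla read, CellTiter-Glo was added and luminescence read at 30 min, room temperature.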
# [3] = target: Cellular tumor antigen p53 (Homo sapiens) (UniProt P04637); assay: TOX21_p53_BLA_p5_ratio: Tox21 HCT-116 p53 Agonism Beta-lactamase Assay, Ratio, Phase 5 (AID 2283599)
# Procedure, shortened: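 HCT-116 cells carrying a p53-inducible beta-lactamase reporter were seeded at 4000 cells/well and dosed after 5 h with compound in DMSO (217-fold dilution). After 16 h at 37C, CCF4-AM substrate was added for 2 h, and the 460/530 nm emission ratio was scored as gain-of-signal versus DMSO.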
# [4] = TOX21_p53_BLA_p5_viability: Viability Assessment in the Tox21 HCT-116 p53 Agonism Beta-lactamase Assay, Phase 5 (AID 2283600)
# Procedure, shortened: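 Counter-readout for cytotoxicity: ATP-dependent luminescence from CellTiter-Glo, read in the beta-lactamase wells after 30 min at RT, following a 16 h compound exposure at 37C.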
# [5] = target: Cellular tumor antigen p53 (Homo sapiens) (UniProt P04637); assay: TOX21_p53_BLA_p4_ratio: Tox21 HCT-116 p53 Agonism Beta-lactamase Assay, Ratio, Phase 4 (AID 2283601)
# Procedure, shortened: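 HCT116 cells carrying an inducible beta-lactamase reporter were plated at 4000 cells/well, rested 5 h, then exposed to compounds in DMSO (217-fold dilution) for 16 h at 37C. CCF4-AM substrate was loaded 2 h at room temperature; 460/530 nm emission ratio scored gain-of-signal versus DMSO.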
# [6] = TOX21_p53_BLA_p4_viability: Viability Assessment in the Tox21 HCT-116 p53 Agonism Beta-lactamase Assay, Phase 4 (AID 2283597);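 also: hits lower the luminescence signal meaning cytotoxicity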
# Procedure, shortened: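 Compound exposure of HCT116 cells lasts 16 h at 37C, 5% CO2, with DMSO stocks diluted 217-fold. Cellular ATP is then quantified by CellTiter-Glo luminescence after 30 min at room temperature.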
# [7] = CCTE_Harrill_HTTr_Viability_MCF7: CCTE's 6-hour Cell Viability Assessment for the High-Throughput Transcriptomics (HTTr) Platform, in MCF-7 cells cultured in DMEM + 10% fetal bovine serum, Harrill Lab (AID 2284010; active = hit-call score of the fitted dose curve at least 0.9, where 1 is the maximum; inactive = score below 0.9)
# Procedure, shortened: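 Cells were dosed with chemicals in an eight-point dilution series, imaged 6 hours later for propidium iodide uptake, and the endpoint was analyzed by bidirectional fitting against DMSO as negative control.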
# [8] = CCTE_Harrill_HTTr_Apoptosis_MCF7: CCTE's 6-hour Apoptosis Assessment for the High-Throughput Transcriptomics (HTTr) Platform, in MCF-7 cells cultured in DMEM + 10% fetal bovine serum, Harrill Lab (AID 2284011; active = hit-call score of the fitted dose curve at least 0.9, where 1 is the maximum; inactive = score below 0.9)
# Procedure, shortened: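 Cells are dosed with test chemicals at eight concentrations and imaged 6 hours later for caspase-3/7 activity using a green fluorogenic detection reagent. Activity is fitted in both directions against DMSO controls.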
compound,measurement,setting,value
NC(CO)C(=O)NNCc1ccc(O)c(O)c1O (stereo not given),outcome,[1],inactive
same,outcome,[2],inactive
same,outcome,[3],inactive
same,outcome,[4],inactive
same,outcome,[5],inactive
CC/C(=C(/CC)c1ccc(OP(=O)(O)O)cc1)c1ccc(OP(=O)(O)O)cc1,outcome,[1],inactive
same,outcome,[2],inactive
same,outcome,[3],inactive
N[C@@H](C(=O)N[C@@H]1C(=O)N2C(C(=O)O)=C(Cl)CC[C@H]12)c1ccccc1,outcome,[1],inactive
same,outcome,[2],inactive
same,outcome,[3],inactive
same,outcome,[4],inactive
CCOC(=O)C(Br)c1ccccc1 (stereo not given),outcome,[1],inactive
C=CC(C)(O)CC/C=C(/C)CCC=C(C)C (stereo not given),outcome,[1],inactive
CC1(C)S[C@@H]2[C@H](NC(=O)[C@@H](NC(=O)N3CCNC3=O)c3ccccc3)C(=O)N2[C@H]1C(=O)O,outcome,[1],inactive
same,outcome,[2],inactive
same,outcome,[3],inactive
same,outcome,[5],inactive
CC(C)c1ccccc1C(C)C,outcome,[1],inactive
same,outcome,[2],inactive
same,AC50,[3],67 µM (active)
same,outcome,[4],inactive
same,outcome,[5],inactive
COC(=O)NCCC[Si](OC)(OC)OC,outcome,[1],inactive
CCN(CC)CC(=O)Nc1c(C)cccc1C,outcome,[1],inactive
same,outcome,[2],inactive
same,outcome,[3],inactive
same,outcome,[5],inactive
C=CCCCCCC,outcome,[1],inactive
same,outcome,[2],inactive
same,outcome,[3],inactive
same,outcome,[4],inactive
COC(=O)CC[C@H](N)C(=O)O,outcome,[1],inactive
same,outcome,[2],inactive
same,outcome,[3],inactive
Cc1cccc(C)c1NC(=O)NC1=CCCN1C,outcome,[1],inactive
same,outcome,[2],inactive
same,outcome,[6],inactive
same,outcome,[5],inactive
Cc1cc(N)c(S(=O)(=O)O)cc1Cl,outcome,[1],inactive
same,outcome,[2],inactive
same,outcome,[3],inactive
C#CC(O)CCCCC (stereo not given),outcome,[1],inactive
CCCCCCOC(=O)c1cccnc1,outcome,[1],inactive
same,outcome,[2],inactive
same,outcome,[3],inactive
same,outcome,[4],inactive
same,outcome,[5],inactive
Cc1scc2c1N(C(=O)CN1CCN(C)CC1)c1ccccc1NC2=O,outcome,[1],inactive
same,outcome,[2],inactive
same,outcome,[3],inactive
CN[C@@H]1CCc2[nH]c3ccc(C(N)=O)cc3c2C1,outcome,[1],inactive
same,outcome,[2],inactive
same,outcome,[3],inactive
same,outcome,[5],inactive
CCN(CCO)CCCC(C)Nc1ccnc2cc(Cl)ccc12 (stereo not given),outcome,[1],inactive
same,outcome,[2],inactive
same,outcome,[3],inactive
same,outcome,[4],inactive
same,outcome,[5],inactive
FC(F)(F)c1ccccc1-n1ccnc1,outcome,[1],inactive
same,outcome,[2],inactive
same,outcome,[3],inactive
same,outcome,[4],inactive
CC(=O)Nc1ccc(OCC(O)CNC(C)C)cc1 (stereo not given),outcome,[1],inactive
same,outcome,[2],inactive
same,outcome,[3],inactive
same,outcome,[4],inactive
same,outcome,[5],inactive
CC(C)C(=O)OCC(C)(C)C(O)C(C)C (stereo not given),outcome,[1],inactive
same,outcome,[2],inactive
same,outcome,[3],inactive
same,outcome,[5],inactive
Nc1cc(C(=O)O)c(O)c(S(=O)(=O)O)c1,outcome,[1],inactive
same,outcome,[2],inactive
same,outcome,[3],inactive
same,outcome,[4],inactive
NCC1CCC(C(=O)Oc2ccc(CCC(=O)O)cc2)CC1 (stereo not given),outcome,[1],inactive
same,outcome,[2],inactive
same,outcome,[6],inactive
same,outcome,[5],inactive
CC(C)(C)NSc1nc2ccccc2s1,outcome,[1],inactive
same,outcome,[2],inactive
same,outcome,[6],inactive
same,outcome,[4],inactive
same,outcome,[5],inactive
CC(=O)OCC1=C(C(=O)O)N2C(=O)[C@@H](NC(=O)Cc3ccccc3)[C@H]2SC1,outcome,[1],inactive
same,outcome,[2],inactive
same,outcome,[6],inactive
same,outcome,[5],inactive
C[C@@H](c1ncncc1F)[C@](O)(Cn1cncn1)c1ccc(F)cc1F,outcome,[1],inactive
same,outcome,[2],inactive
same,outcome,[6],inactive
same,outcome,[4],inactive
same,outcome,[5],inactive
CC1(C)O[C@@H]2C[C@H]3[C@@H]4CCC5=CC(=O)CC[C@]5(C)[C@@]4(F)[C@@H](O)C[C@]3(C)[C@]2(C(=O)CCl)O1,outcome,[1],inactive
same,outcome,[2],inactive
same,outcome,[6],inactive
same,outcome,[4],inactive
same,outcome,[5],inactive
COCc1ccc(COC)cc1,outcome,[1],inactive
same,outcome,[2],inactive
same,outcome,[6],inactive
same,outcome,[5],inactive
Oc1ccc(C(O)CNCCCCCCNCC(O)c2ccc(O)c(O)c2)cc1O (stereo not given),outcome,[1],inactive
same,outcome,[2],inactive
same,outcome,[3],inactive
same,outcome,[4],inactive
CN1CCN(c2cc3c(cc2F)c(=O)c(C(=O)O)cn3-c2ccc(F)cc2)CC1,outcome,[1],inactive
same,outcome,[2],inactive
same,outcome,[3],inactive
same,outcome,[4],inactive
Nc1cccc2c(=O)[nH][nH]c(=O)c12,outcome,[1],inactive
same,outcome,[2],inactive
same,outcome,[3],inactive
same,outcome,[4],inactive
same,outcome,[5],inactive
CC(=O)OCC(=O)[C@@]1(O)[C@H](C)C[C@H]2[C@@H]3C[C@H](F)C4=CC(=O)C=C[C@]4(C)[C@H]3[C@@H](O)C[C@@]21C,outcome,[1],inactive
same,outcome,[2],inactive
same,outcome,[6],inactive
same,outcome,[5],inactive
O=C1c2ccccc2C(=O)N1CO,outcome,[1],inactive
same,outcome,[2],inactive
same,outcome,[3],inactive
same,outcome,[4],inactive
same,outcome,[5],inactive
CC(C)(C)c1nnc(NS(=O)(=O)c2ccccc2)s1,outcome,[1],inactive
same,outcome,[2],inactive
same,outcome,[3],inactive
same,outcome,[4],inactive
O=C(Oc1ccccc1C(=O)O)c1ccccc1O,outcome,[1],inactive
same,outcome,[2],inactive
same,outcome,[6],inactive
same,outcome,[5],inactive
CN(C)CCC(O)(c1ccccc1)c1ccccc1Cl (stereo not given),outcome,[1],inactive
same,outcome,[2],inactive
same,outcome,[3],inactive
same,outcome,[4],inactive
CCN1CCCC1CNC(=O)c1cc(S(N)(=O)=O)ccc1OC (stereo not given),outcome,[1],inactive
same,outcome,[2],inactive
same,outcome,[3],inactive
same,outcome,[4],inactive
same,outcome,[5],inactive
same,outcome,[7],inactive
same,outcome,[8],inactive
